High-throughput results as filed in PubChem BioAssay.
Only some compounds are listed: those with a hit (about 6.9% of all), similar ones and a draw of the others.
SKKanGAS inh: S. pyogenes SKKanGAS growth inhibitors in kanamycin, primary screen, streptokinase expression inhibitor project, SKKanGAS strain, BacTiter-Glo luminescence. 300,000 tested, 1.3% active. 6 h. inhibition, % at 7.5 µM;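 active = mean replicate score, as percent of positive control median, at least 50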;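 note: strain carries kanamycin resistance gene driven by streptokinase promoter and grows in 40 µg/ml kanamycin; loss of luminescence reflects streptokinase promoter inhibition or plain growth inhibition; 0% = median of DMSO wells and 100% = positive control at its reference dose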
CSC inhib: cancer stem cell viability inhibitors, primary screen, luminescence; inhibition, % at 7.5 µM; cancer stem cell-like cells viability; 300,000 tested, 1.1% active; AID 2717, 2010; in the data active = inhibition above about 75%; tested in HMLE shEcad cells
Beta apoptosis: inhibitors of cytokine-induced beta cell apoptosis, primary screen, luminescence. INS-1E cytokine-induced death, ATP luminescence, 48 h; percent of positive-control rescue, neutral wells zero. 300,000 tested, 0.8% active. AID 435005, 2010. protection from apoptosis, % (test concentration not listed);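 active = Every replicate reaches about 75%, or at least half do and their mean reaches it too, limit read from the data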;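 note: 0% = cytokine-treated negative control wells and 100% = positive control rescue; higher means more ATP so stronger rescue from cytokine killing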
NR3A LBD binder: binders of NR3A ligand-binding domain, primary screen, biophysical, differential scanning fluorimetry, uHTS; NR3A LBD differential scanning fluorimetry, Tm shift; 0% = protein alone, 100% = glycine-bound protein; Glutamate receptor ionotropic, NMDA 3A (GRIN3A) ligand-binding domain; Tm shift relative to glycine control, % at 25 µM; 340,000 tested, 2.5% active; AID 1259313, 2017;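 active = melting temperature shift of at least 10% of the positive control shift, at one fixed dose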
Mdm2 MdmX PPI: inhibitors of human Mdm2-MdmX association, primary screen, cell-based, luminescence, split luciferase, SaOS-2, uHTS | 330,000 tested, 3% active | Protein Mdm4 (Homo sapiens) + E3 ubiquitin-protein ligase Mdm2 (Homo sapiens), … | SaOS-2 split-luciferase Mdm2/MdmX complementation | inhibition, % at 8 µM;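 active = inhibition of at least 50% at 8 µM in the primary screen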
Target sequence (O15151 whole entry, looked up): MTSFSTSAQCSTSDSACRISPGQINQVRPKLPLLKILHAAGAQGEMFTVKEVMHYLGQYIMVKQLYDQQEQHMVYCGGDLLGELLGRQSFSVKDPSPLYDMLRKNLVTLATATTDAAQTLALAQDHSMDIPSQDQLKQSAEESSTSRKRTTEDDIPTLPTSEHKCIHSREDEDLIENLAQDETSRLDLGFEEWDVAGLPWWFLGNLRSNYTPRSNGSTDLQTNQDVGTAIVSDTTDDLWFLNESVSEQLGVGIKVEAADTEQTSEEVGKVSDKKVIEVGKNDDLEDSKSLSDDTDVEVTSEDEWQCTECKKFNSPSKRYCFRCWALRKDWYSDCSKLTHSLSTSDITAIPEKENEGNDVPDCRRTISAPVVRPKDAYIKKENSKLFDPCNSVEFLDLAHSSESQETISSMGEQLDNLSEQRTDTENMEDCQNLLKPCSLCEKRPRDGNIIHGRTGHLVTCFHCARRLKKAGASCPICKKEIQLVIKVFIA
Target sequence (Q00987 whole entry, looked up): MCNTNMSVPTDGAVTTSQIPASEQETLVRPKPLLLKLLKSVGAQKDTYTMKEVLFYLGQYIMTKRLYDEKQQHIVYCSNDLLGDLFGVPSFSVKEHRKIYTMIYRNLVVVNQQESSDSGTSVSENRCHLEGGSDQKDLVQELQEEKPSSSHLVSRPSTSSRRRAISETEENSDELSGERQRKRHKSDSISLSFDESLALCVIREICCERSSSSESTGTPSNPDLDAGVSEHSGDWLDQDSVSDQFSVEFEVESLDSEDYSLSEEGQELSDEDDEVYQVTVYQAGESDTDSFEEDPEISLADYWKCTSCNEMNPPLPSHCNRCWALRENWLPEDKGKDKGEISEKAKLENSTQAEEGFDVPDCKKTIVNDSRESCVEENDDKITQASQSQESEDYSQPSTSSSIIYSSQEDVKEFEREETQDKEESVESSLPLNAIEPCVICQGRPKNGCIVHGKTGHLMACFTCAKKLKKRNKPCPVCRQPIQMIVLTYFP
MPTP block: mitochondrial permeability transition pore inhibitors, primary screen, biochemical, isolated mouse mitochondria, absorbance | Ca2+ swelling absorbance, 30 min | inhibition, % at 10 µM | 360,000 tested, 1.4% active;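 active = inhibition of 50% or more, scaled per plate between neutral and stimulator controls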;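 note: 0% = DMSO wells given calcium and 100% = 1 mM EGTA wells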
Mdm2 MdmX conf: Mdm2-MdmX complex disruptors, retested hits, confirmation, luminescence, single concentration; shares compounds with Mdm2 MdmX PPI; Mdm2-MdmX binding, luminescent assay; inhibition, % at 8 µM; 10,000 tested, 55% active; AID 489028, 2010; in the data active = inhibition above about 40%
FLuc counter: full-length luciferase signal inhibition, confirmation, counter-screen for Mdm2/MdmX interaction inhibitor project, cell-based, single concentration, SaOS-2. shares compounds with Mdm2 MdmX PPI. SaOS-2 full-length luciferase counterscreen, luminescence. inhibition, % at 8 µM. 6,200 tested, 77% active. AID 504607, 2011;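 active = mean inhibition at 8 µM reaching about 37%, which flags the compound as non-specific, limit read from the data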;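 note: p53-null SaOS-2 cells with luciferase driven by a doxycycline-inducible promoter; compound on cells about two nights before reading with doxycycline added after day one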
* hit, by the source's call; . = no result given; + = active, no number.

SMILES	SKKanGAS inh	CSC inhib	Beta apoptosis	NR3A LBD binder	Mdm2 MdmX PPI	MPTP block	Mdm2 MdmX conf	FLuc counter
CC(C)C[C@H]1C(=O)N2CCC[C@H]2[C@]2(O)O[C@](NC(=O)C3C=C4c5cccc6[nH]c(Br)c(c56)C[C@H]4N(C)C3)(C(C)C)C(=O)N12 (stereo not given in full)	16	2	11	-8	61*	-1	28	.
CNc1nnc(SCC(=O)N2c3ccccc3NC(=O)CC2C)s1 (stereo not given)	.	-11	0	0	5	-1	.	.
COc1ccc(-n2nc3c(N4CCC(C(=O)NCc5cccc(C)c5)CC4)nnc(C)c3c2C)cc1	1	-15	37	-3	99*	-2	45*	48*
Cc1ccc(C(=O)C(C)N2C(=O)NC(C)(c3ccccc3)C2=O)cc1 (stereo not given)	8	.	4	1	10	-2	.	.
CN1CCN(c2ccccc2NC(=O)c2ccc(-c3ccc(Cl)c(Cl)c3)o2)CC1	31	90*	30	-4	58*	1	23	.
Cc1ccc(-c2nc(C(=O)NCC3CCCO3)cc3c2[nH]c2ccccc23)cc1 (stereo not given)	43	46	49	-6	73*	0	44*	66*
CCC[C@@H](CNC)NC[C@H](Cc1ccccc1)NCCCCc1ccccc1	8	133*	19	2	97*	8	83*	55*
Cc1cc(NC(=O)COC(=O)[C@@H](NS(=O)(=O)c2ccc(Br)cc2)C(C)C)no1	-6	-7	-3	1	-2	3	.	.
O=C(Nc1ccccc1)c1cccc(N2C(=O)C3C4C=CC(C4)C3C2=O)c1 (stereo not given)	-2	-19	.	1	0	0	.	.
Cc1ccccc1CNC(=O)C(=O)NCCC1CCCCN1S(=O)(=O)c1ccccc1 (stereo not given)	-8	5	2	-3	16	0	.	.
Cn1nnnc1Sc1ncnc2scc(-c3cc4ccccc4o3)c12	.	115*	89*	-11	100*	-1	99*	51*
COc1ccc(S(=O)(=O)Nc2ccc(C)cc2)cc1OC	6	-7	-5	0	20	3	.	.
O=[N+]([O-])c1cc([N+](=O)[O-])c(Oc2cccnc2Br)cc1NN1CCCCC1	7	33	-1	0	56*	2	13	.
Cc1cc(C)n(-c2nc(Nc3ccccc3C(F)(F)F)nc(-n3nc(C)cc3C)n2)n1	135*	59	82*	-46	69*	-7	35	.
S=C1NC2=C(CCC/C2=C\c2ccccc2)C(c2ccccc2)N1 (stereo not given)	-7	15	-1	-1	19	0	.	.
CC1N(C)c2cc(NC(=O)c3cccs3)c(P(=O)(Nc3ccc([N+](=O)[O-])cc3)N3CCOCC3)cc2C1(C)C (stereo not given)	25	6	24	-4	44	-1	.	.
COc1cc(/C=C2\SC(=Nc3ccc(O)cc3)NC2=O)cc(OC)c1OC	-2	60	11	-5	52*	.	65*	28
Cc1[nH]n(-c2ccccc2)c(=O)c1N=Nc1ccc2c(c1)OCCO2	7	-3	4	-24	-175	-1	.	.
CC(NCc1ccc(-c2ccccc2)cc1)C(O)c1ccccc1 (stereo not given)	4	63	8	-3	82*	5	63*	64*
COc1ccc(C)cc1NC(=O)CSc1ccc(-c2ccccn2)nn1	-1	57	2	-1	54*	0	55*	52*
O=C(CCCN1C(=O)/C(=C/c2ccccc2OC(F)F)SC1=S)Nc1cccnc1	.	-13	-4	-3	85*	0	59*	22
COC(=O)[C@H](Cc1ccccc1)NS(=O)(=O)c1ccc(F)cc1Br	.	.	.	-1	.	-1	.	.
CCn1c(SCC(=O)Nc2cc3oc4ccccc4c3cc2OC)nnc1-c1cccs1	6	6	-4	-5	51*	1	12	.
COc1ccc(OC(C)C(=O)Nc2cccc([N+](=O)[O-])c2)cc1 (stereo not given)	-2	3	-4	-2	-7	0	.	.
COc1ccc(Cn2c(CCC(=O)Nc3ccccc3)nc3cccnc32)cc1	-5	14	-2	-1	77*	1	13	.
SMILES	SKKanGAS inh	CSC inhib	Beta apoptosis	NR3A LBD binder	Mdm2 MdmX PPI	MPTP block	Mdm2 MdmX conf	FLuc counter
Cc1cc(Cl)n2nc(C)c(-c3ccc(Cl)cc3)c2n1	.	18	-1	0	91*	1	52*	15
COc1ccc(OC)c(NC(=O)CC2SC(=Nc3ccc(F)cc3)N(CCC3=CCCCC3)C2=O)c1 (stereo not given)	10	26	27	3	21	4	.	.
COc1cc2c(-c3ccc4cc[nH]c4c3)c(-c3ccc(C#N)cc3)oc(=O)c2cc1OC	.	39	27	1	59*	0	35	52*
CC(C)(C)NC(=O)C[C@H]1C[C@H](C(=O)N2CCCCC2)[C@@]2(CCc3ccccc3)c3[nH]c4ccc(Cl)cc4c3CCN2C1=O	.	.	.	2	52*	2	32	73*
CCCCc1cc(=O)oc2cc(OCC(=O)NCCN3CCOCC3)ccc12	0	-25	-3	0	0	-1	.	.
CSc1cc(-c2ccccc2)n(C)c(=O)c1C#N	-14	-2	1	1	4	0	.	.
CN(C)c1ccc(/C=C2\C(=N)N3C(=NC2=O)Sc2cc(S(C)(=O)=O)ccc23)cc1	19	8	.	.	89*	.	-4	.
Cc1ccc(NC(=S)N(CCCN2CCCC2)Cc2cccn2Cc2ccc(Cl)cc2)cc1C	1	70	27	-2	58*	6	37	.
COc1cc(C(C)=O)ccc1OCC(=O)NCc1ccccc1CN1CCCC1	.	.	.	.	.	-1	.	.
Cc1noc(C)c1C(=O)Nc1ccc(-c2nnc3n2CCCCC3)cc1	.	.	-1	0	-33	-2	.	.
COc1cc(N/N=C(\C)c2ccc(O)c(C)c2)nc(-c2ccccc2)n1	34	110*	23	22*	87*	2	66*	112*
COc1ccc(-n2c(C)c([N+](=O)[O-])c3ccc(O)c(CN(C)C)c32)cc1	4	-6	-10	-1	79*	4	90*	53*
CC(OC(=O)c1ccc2ncsc2c1)C(=O)N(C)C1CCCCC1 (stereo not given)	.	6	-5	4	9	-2	.	.
CC1CCC2(CC1)NC(=O)N(CC(=O)NCc1ccc(F)cc1)C2=O (stereo not given)	.	-21	-3	-3	21	0	.	.
